# Assay results published in ChEMBL document CHEMBL4513216, “Probing the Open Global Health Chemical Diversity Library for Multistage-Active Starting Points for Next-Generation Antimalarials” (ACS Infect Dis, 2020).
# Hit rate of the full screen: of about 69,000 compounds, about 8,600 (12%) showed an effect of 50% or more. What follows is part of a selection rich in strong results, with near analogues and random picks from the rest.
# Tested on: Plasmodium berghei
# Test: Screen against P. berghei liver stage (PbLuc), transformed with Luciferase, at 10uM
# Type: functional, HepG2
# Settings: tested at 10 uM
row,Compound,INHIBITION [%]
1,Cc1cc(CNC(C)Cn2cncn2)ccc1Br (stereo unspecified),41.4
2,Cc1cnc(C)c(N2CCN(CCCc3ccncc3)CC2)n1,76
3,Nc1nnc(CCCNc2ncnc3c2CCN(C(=O)C2CC2)C3)s1,-45
4,COCCCc1nc(-c2ccc(S(=O)(=O)N3CCCC3)cc2)cs1,61
5,Cc1nccn1-c1ccc(N2CCC(NC(C)C(C)C)CC2)cc1 (stereo unspecified),25.8
6,CSCCC(=O)N1C[C@@H](C)[C@](O)(C(C)C)C1,22.5
7,COCC1CC2(CCN(C(=O)c3occc3C)CC2)CN1C(C)C (stereo unspecified),18.4
8,CN(C)C1CCCN(C(=O)NCc2ccccc2-n2cccn2)C1 (stereo unspecified),21.5
9,Cc1noc(C)c1CN1C[C@H](OCC2CC2)[C@H]2COC[C@H]21,-41
10,CCc1c(C)nc2ccccc2c1N1CCC(C(=O)NC)CC1,52.2
11,O=C(NCCn1nc(C2CCNC2)c2cccnc21)C1CCC1 (stereo unspecified),13.5
12,Cc1ccc(N2CCCC3(COCCN(c4cnccn4)C3)C2)nn1 (stereo unspecified),-22.1
13,NS(=O)(=O)c1cccnc1Nc1cccc(Cl)c1Cl,27.4
14,Cc1cc(C(=O)N2C[C@@H]3C(CN(C)CCCn4cccn4)[C@@H]3C2)c(C)o1 (stereo partly specified),52.6
15,NC(=O)[C@H]1CCCN1C(=O)c1csc(-c2ccc(C(F)(F)F)cc2)n1,-2.25
16,Cc1nnc([C@]23COC[C@H]2CN(Cc2nccs2)C3)o1,9.79
17,CC(Cn1cncn1)NCCN1CCc2ccccc2C1 (stereo unspecified),45.1
18,c1ccc(C(CC2CN(Cc3ncc[nH]3)CCO2)c2ccccc2)cc1 (stereo unspecified),43.9
19,CCc1nc(C)sc1CN1CC[C@@](O)(CCOC)[C@H](C)C1,21.8
20,Cc1cc(C)c(CNC(=O)NCCC2CCCO2)c(=O)[nH]1 (stereo unspecified),1.82
21,CC(C)N(C)Cc1nnc2n1CCN(S(=O)(=O)C1CC1)CC2,29
22,COc1ccc(CS(=O)(=O)CC(=O)NCc2ccccc2F)cc1F,40.3
23,Cc1nc(CN2CCO[C@@H]3CN(C(=O)NC(C)C)CC[C@@H]3C2)cs1,36.4
24,c1cncc(C[C@H]2[C@H](N3CCOCC3)CCN2Cc2nccs2)c1,8.85
25,O=C(NCc1ccccc1F)Nc1ccn(CCN2CCOCC2)n1,50.1
26,Cc1nc(C2CN(C)CCO2)cc(N2CCC(CO)CC2)n1 (stereo unspecified),32.8

row,Compound,INHIBITION [%]
1,N#CC1Sc2nnc(-c3ccccc3Br)n2N=C1N (stereo unspecified),16.2
2,COc1cc(N2CC3(CCN(S(C)(=O)=O)C3)C2)ncn1,-21.7
3,CS(=O)(=O)c1cccc(OCC(=O)N2CCCC2c2ccc[nH]2)c1 (stereo unspecified),61.6
4,CN(C)S(=O)(=O)c1ccc(=O)n(CC2CCCCO2)c1 (stereo unspecified),4.52
5,CN1CCN(C2CCN(CCOc3ccccc3F)CC2)C1=O,-22.9
6,O=C(c1ccncn1)N1CCC[C@]2(C[C@@H](OCc3ccccn3)CO2)C1,43.9
7,Cc1cccc(CN2C[C@@H](C)[C@@]3(CCN(CC(=O)N(C)C)C3=O)C2)c1,2.58
8,CCOC(=O)[C@@H]1[C@H]2CN(C(=O)OC)CCN2C[C@H]1c1ccccc1,-43.6
9,Cc1ncnc2c1CCN(C(=O)c1cccn1C)CC2,-0.388
10,O=C1OCCN1CC(=O)N1C[C@@H]2CC[C@H]1CN(C(=O)c1ccccc1)C2,-12.6
11,Cc1ccc2cc(CNCCCN3CCOCC3)c(=O)[nH]c2c1C,-5.71
12,CN(C)CCOCC1CN(C(=O)N2CCCC2)Cc2ccnn2C1 (stereo unspecified),46.6
13,CC(C)Cn1cnc2ccc(NC(=O)CCCn3cccn3)cc2c1=O,13.2
14,CC(=O)Nc1cc(CCC2CCN(C(=O)c3ccccn3)CC2)ccn1,10.35
15,CC(C(=O)NCc1ccnc(N2CCN(C)CC2)c1)S(C)(=O)=O (stereo unspecified),23.333
16,O=c1c2sccc2nc2n1CCN(Cc1ccccc1C(F)(F)F)CC2,92.9
17,CN1CCOC(CN(C(=O)CCCn2cccn2)c2nccs2)C1 (stereo unspecified),-14.6
18,CCCc1nc(NC2(COC)CCCC2)c2cnn(C)c2n1,22.6
19,COC(=O)c1ccc(NS(=O)(=O)c2cnc(NC(C)=O)s2)cc1,1.86
20,CC(=O)Nn1ccc2c(nnc3c(-c4ccc(F)cc4)cnn32)c1=O,58.5
21,CC(C)(C)c1n[nH]c(C2CN(Cc3nnc(C4CC4)o3)CCO2)n1 (stereo unspecified),-3.2
22,O=C(NCC1(O)CCOCC1)c1ccn(-c2ccccc2F)n1,-14.9
23,COCCCNC(=O)NCc1ccc(C)cc1,48.8
24,CCc1nnc(CN(CC)C(=O)C2CC(=O)N(C3CCCC3)C2)o1 (stereo unspecified),43.2
25,CCc1cc(CN(C)C(=O)c2cnon2)on1,-40.6
26,CCOCc1nc2c(c(NC(CC)c3ccncc3)n1)CCNCC2 (stereo unspecified),37.7

row,Compound,INHIBITION [%]
1,O=C(CCC1CCCCC1)NCc1nnc2ccccn12,-18.7
2,Cc1nn(C)c(C)c1C(C)NCc1ccsc1 (stereo unspecified),-14.5
3,CCOCC1CN(C(=O)Cc2ccccn2)Cc2cn(C)nc21 (stereo unspecified),51.2
4,CC(C)Cc1nc(OCC(N)=O)c(C#N)c2c1CCC2,16.6
5,Fc1ccc(CN2CCCC(c3nnc(-c4cnccn4)o3)C2)cc1F (stereo unspecified),58.6
6,O=C(NCCCn1ccnc1)NCC(c1ccco1)N1CCCCC1 (stereo unspecified),-67.3
7,Cn1ncc2c(NCCOc3ccc(F)cc3)nc(C3CCCC3)nc21,77.1
8,CC(CS(C)(=O)=O)N(C(=O)Nc1cc(F)ccc1Cl)C1CC1 (stereo unspecified),3.63
9,CC(C)C(=O)NS(=O)(=O)c1ccc(F)c(C(F)(F)F)c1,0.825
10,O=C1NCC2(CCCN(C(=O)c3ccc4c(c3)OCCO4)CC2)O1 (stereo unspecified),42.6
11,CC(C)CNC(=O)c1[nH]nc(C2CC2)c1Br,-7.46
12,CCCn1ncc(C(=O)N2CCN(C3CCCC3)CC2)c1C,-39.2
13,Cc1nc(Nc2nncs2)cc(C2CNC2)n1,12.75
14,CCOCC(=O)N1C[C@@H]2COC[C@]2(c2nc(C)no2)C1,63.8
15,O=C(c1ccncc1F)N1Cc2nc(COCC3CC3)oc2C1,55.7
16,O=C(O)CSc1nccc(-c2ccc3c(c2)OCO3)n1,8.51
17,CCN(CC)C1CCN(c2ncnc3c2CCN(C(=O)C2CC2)C3)C1 (stereo unspecified),64.5
18,CC(C)C(NC(=O)NCCNc1ncccn1)c1cccs1 (stereo unspecified),-6.44
19,O=C(CN1CC(n2cccn2)C1)NCCCN1CCCC1=O,28.8
20,CCc1c(C(=O)N2CCCN(C(C)=O)CC2)cnn1C(C)(C)C,44.3
21,CCOCC1CCN(C(=O)Nc2ccc(-c3csnn3)cc2)C1 (stereo unspecified),60
22,CCN(CC)CCn1c(NC(=O)c2scnc2C)nc2ccccc21,59
23,Cc1cc(O)c(OCC(=O)/N=c2\[nH]cc(C)s2)cn1,-48.2
24,Cc1cc(NS(=O)(=O)c2ccc(C(=O)O)cc2F)ccc1F,-2.33
